In PubChem BioAssay AID1159580 (chemical genetic matrix, 2015):
Values joined by “and” are separate entries in the source; they are usually repeats but may differ in a detail not shown here. Equal values may be shown once. The whole screen tested about 5,500 compounds, of which about 2,000 (36%) were called active. Roughly 18% stayed inconclusive and do not appear here. The list shows a part of the results. A number with no mark means an inactive call. No stated cut-off is given here; in the data, active means normalized growth mostly below about 0.91 (no sharp cut-off); inconclusive means no clear call, values can overlap the other calls; inactive means mostly above about 0.92.

Test: chemical genetic growth profiling, strain panel (AID 1159580);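 further: tested at 20 µM; growth read once vehicle control cultures reached saturation at 30 °C; 1 = growth at the plate median or of vehicle wells; lower values mean less growth of the strain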
Conditions: S. cerevisiae deletion strains, growth OD

Q: For CCCOc1ccc2nc(NC(=O)OC)[nH]c2c1, which normalized growth (locus YAL021C, strain ccr4, hits give low values) is on record?
A: 1.03

Q: What about the normalized growth (locus YAL026C, strain drs2, hits give low values) of the same molecule?
A: 1.02

Q: What about the normalized growth (locus YAL030W, strain snc1, hits give low values) of the same molecule?
A: 1.02

Q: What about the normalized growth (locus YBL061C, strain skt5, hits give low values) of the same molecule?
A: 1.01

Q: And the normalized growth (locus YBR009C, strain hhf1, hits give low values)?
A: 1.01

Q: What about the normalized growth (locus YBR021W, strain FUR4, hits give low values) of the same molecule?
A: 1.01

Q: And the normalized growth (locus YBR023C, strain chs3, hits give low values)?
A: 1.02

Q: And the normalized growth (locus YBR171W, strain sec66, hits give low values)?
A: 1.02

Q: And the normalized growth (locus YBR229C, strain ROT2, hits give low values)?
A: 0.992

Q: And the normalized growth (locus YBR231C, strain swc5, hits give low values)?
A: 1.01

Q: And the normalized growth (locus YBR279W, strain paf1, hits give low values)?
A: 1.02

Q: And the normalized growth (locus YCL011C, strain gbp2, hits give low values)?
A: 1.01

Q: And the normalized growth (locus YCL016C, strain dcc1, hits give low values)?
A: 1.02

Q: What about the normalized growth (locus YCL029C, strain bik1, hits give low values) of the same molecule?
A: 0.974

Q: And the normalized growth (locus YCL061C, strain MRC1, hits give low values)?
A: 1.01

Q: And the normalized growth (locus YCL069W, strain vba3, hits give low values)?
A: 1.02

Q: What about the normalized growth (locus YCR088W, strain abp1, hits give low values) of the same molecule?
A: 1.02

Q: And the normalized growth (locus YDL005C, strain med2, hits give low values)?
A: 1.02

Q: What about the normalized growth (locus YDL035C, strain GPR1, hits give low values) of the same molecule?
A: 1.01

Q: What about the normalized growth (locus YDL040C, strain nat1, hits give low values) of the same molecule?
A: 1.02

Q: And the normalized growth (locus YDL074C, strain BRE1, hits give low values)?
A: 1.02

Q: What about the normalized growth (locus YDL101C, strain DUN1, hits give low values) of the same molecule?
A: 0.997

Q: What about the normalized growth (locus YDL134C, strain PPH21, hits give low values) of the same molecule?
A: 0.982

Q: What about the normalized growth (locus YDL185W, strain tfp1, hits give low values) of the same molecule?
A: 0.976

Q: What about the normalized growth (locus YDL192W, strain arf1, hits give low values) of the same molecule?
A: 0.97

Q: And the normalized growth (locus YDR001C, strain nth1, hits give low values)?
A: 1.02

Q: And the normalized growth (locus YDR069C, strain doa4, hits give low values)?
A: 1.01

Q: And the normalized growth (locus YDR101C, strain arx1, hits give low values)?
A: 1.01

Q: What about the normalized growth (locus YDR137W, strain rgp1, hits give low values) of the same molecule?
A: 0.951

Q: What about the normalized growth (locus YDR150W, strain NUM1, hits give low values) of the same molecule?
A: 0.996

Q: And the normalized growth (locus YDR159W, strain sac3, hits give low values)?
A: 1.01

Q: And the normalized growth (locus YDR162C, strain NBP2, hits give low values)?
A: 0.983

Q: And the normalized growth (locus YDR195W, strain ref2)?
A: 1.04

Q: What about the normalized growth (locus YDR297W, strain sur2, hits give low values) of the same molecule?
A: 1.02

Q: What about the normalized growth (locus YDR318W, strain mcm21, hits give low values) of the same molecule?
A: 0.977

Q: And the normalized growth (locus YDR334W, strain swr1, hits give low values)?
A: 1.01

Q: And the normalized growth (locus YDR335W, strain msn5, hits give low values)?
A: 1.02

Q: And the normalized growth (locus YDR388W, hits give low values)?
A: 0.981

Q: And the normalized growth (locus YDR392W, strain spt3, hits give low values)?
A: 0.99

Q: What about the normalized growth (locus YDR502C, strain sam2, hits give low values) of the same molecule?
A: 0.983

Q: And the normalized growth (locus YEL003W, strain gim4, hits give low values)?
A: 0.841 (active)

Q: What about the normalized growth (locus YEL037C, strain rad23, hits give low values) of the same molecule?
A: 1.01

Q: What about the normalized growth (locus YEL061C, strain CIN8 (second series), hits give low values) of the same molecule?
A: 1.02

Q: And the normalized growth (locus YEL061C, strain CIN8, hits give low values)?
A: 0.999

Q: What about the normalized growth (locus YER015W, strain faa2, hits give low values) of the same molecule?
A: 1

Q: And the normalized growth (locus YER016W, strain bim1, hits give low values)?
A: 1.02

Q: And the normalized growth (locus YER110C, hits give low values)?
A: 0.968

Q: What about the normalized growth (locus YER111C, strain swi4, hits give low values) of the same molecule?
A: 1.01

Q: And the normalized growth (locus YER155C, strain BEM2 (second series), hits give low values)?
A: 1.02

Q: And the normalized growth (locus YER155C, strain BEM2, hits give low values)?
A: 0.992

Q: And the normalized growth (locus YER167W, strain BCK2, hits give low values)?
A: 0.988

Q: What about the normalized growth (locus YFR010W, strain ubp6, hits give low values) of the same molecule?
A: 1.02

Q: And the normalized growth (locus YGL078C, strain dbp3, hits give low values)?
A: 0.982

Q: What about the normalized growth (locus YGL086W, strain mad1, hits give low values) of the same molecule?
A: 0.989

Q: What about the normalized growth (locus YGL167C, strain pmr1, hits give low values) of the same molecule?
A: 1.01

Q: And the normalized growth (locus YGL173C, strain kem1, hits give low values)?
A: 1.02

Q: What about the normalized growth (locus YGL227W, strain vid30, hits give low values) of the same molecule?
A: 1.02

Q: And the normalized growth (locus YGL240W, strain doc1, hits give low values)?
A: 1

Q: What about the normalized growth (locus YGL248W, strain PDE1, hits give low values) of the same molecule?
A: 0.986

Q: And the normalized growth (locus YGL253W, strain hxk2, hits give low values)?
A: 1.01

Q: And the normalized growth (locus YGR078C, strain PAC10, hits give low values)?
A: 0.856

Q: What about the normalized growth (locus YGR135W, strain pre9, hits give low values) of the same molecule?
A: 0.953

Q: What about the normalized growth (locus YGR229C, strain SMI1, hits give low values) of the same molecule?
A: 0.983

Q: What about the normalized growth (locus YGR252W, strain gcn5, hits give low values) of the same molecule?
A: 0.956

Q: What about the normalized growth (locus YHR013C, strain ard1, hits give low values) of the same molecule?
A: 1.01

Q: And the normalized growth (locus YHR027C, strain rpn1, hits give low values)?
A: 1.01

Q: What about the normalized growth (locus YHR030C, strain SLT2, hits give low values) of the same molecule?
A: 0.988 and 1.02

Q: What about the normalized growth (locus YHR079C, strain IRE1 (second series), hits give low values) of the same molecule?
A: 0.986

Q: What about the normalized growth (locus YHR079C, strain IRE1, hits give low values) of the same molecule?
A: 1.02

Q: And the normalized growth (locus YHR094C, strain hxt1, hits give low values)?
A: 0.982

Q: And the normalized growth (locus YHR129C, strain ARP1, hits give low values)?
A: 0.989

Q: And the normalized growth (locus YHR142W, strain chs7, hits give low values)?
A: 1.03

Q: What about the normalized growth (locus YHR200W, strain rpn10, hits give low values) of the same molecule?
A: 0.98

Q: And the normalized growth (locus YIL066C, strain RNR3, hits give low values)?
A: 0.996

Q: And the normalized growth (locus YIL073C, strain SPO22, hits give low values)?
A: 0.964

Q: And the normalized growth (locus YIL125W, strain kgd1, hits give low values)?
A: 0.993

Q: And the normalized growth (locus YIR030C, strain dcg1, hits give low values)?
A: 0.983

Q: And the normalized growth (locus YJL092W, strain hpr5, hits give low values)?
A: 1.01

Q: What about the normalized growth (locus YJL095W, strain BCK1 (second series), hits give low values) of the same molecule?
A: 1.02

Q: And the normalized growth (locus YJL095W, strain BCK1, hits give low values)?
A: 1.01 and 1.06

Q: And the normalized growth (locus YJL115W, strain asf1, hits give low values)?
A: 1

Q: What about the normalized growth (locus YJL129C, strain trk1, hits give low values) of the same molecule?
A: 1.03

Q: And the normalized growth (locus YJL134W, strain LCB3, hits give low values)?
A: 0.995

Q: What about the normalized growth (locus YJL154C, strain vps35, hits give low values) of the same molecule?
A: 1.02

Q: And the normalized growth (locus YJL164C, strain tpk1, hits give low values)?
A: 1.02

Q: And the normalized growth (locus YJL166W, strain qcr8, hits give low values)?
A: 1.02

Q: What about the normalized growth (locus YJL168C, strain set2, hits give low values) of the same molecule?
A: 0.994

Q: And the normalized growth (locus YJL187C, strain SWE1 (second series), hits give low values)?
A: 1.01

Q: What about the normalized growth (locus YJL187C, strain SWE1, hits give low values) of the same molecule?
A: 1.01

Q: What about the normalized growth (locus YJR043C, strain POL32, hits give low values) of the same molecule?
A: 0.991

Q: And the normalized growth (locus YJR066W, strain TOR1, hits give low values)?
A: 0.94
